From PubChem BioAssay (NCI)
About 83,000 compounds went through this panel and 20% of them were active in at least one assay; those are over-represented in the sample as a whole.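 Cell lines were cultured in 96-well plates, exposed to a single compound concentration, and assessed for percent growth 48 hours later.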 A number with no mark means an inactive call. The source made the active and inactive calls. The calls were made as follows: active = growth percent below 10; inactive = the rest.

Columns and labels:
Assay in all cases: NCI-60 one-dose screen, 48 h (100 = growth as untreated, 0 = no growth, -100 = all killed)
Details in all cases: 10 µM unless noted
NCI-H23 lung = system: NCI-H23 lung
NCI-H226 lung = system: NCI-H226 lung
NCI-H322M lung = system: NCI-H322M lung
HOP-62 NSCLC = system: HOP-62 NSCLC
NCI-H460 lung = system: NCI-H460 lung
HOP-92 NSCLC = system: HOP-92 NSCLC
NCI-H522 lung = system: NCI-H522 lung
A549/ATCC NSCLC = system: A549/ATCC NSCLC
786-0 renal = system: 786-0 renal
COLO 205 colon = system: COLO 205 colon

SMILES	growth (NCI-H23 lung)	growth (NCI-H226 lung)	growth (NCI-H322M lung)	growth (HOP-62 NSCLC)	growth (NCI-H460 lung)	growth (HOP-92 NSCLC)	growth (NCI-H522 lung)	growth (A549/ATCC NSCLC)	growth (786-0 renal)	growth (COLO 205 colon)
O=c1c2ccccc2sc2c(NCCN3CCOCC3)nc3ccccc3c12	68%	59.2%	104%	52%	27.3%	24.8%	63.1%	43.1%	48.5%	21.9%
O=[N+]([O-])c1ccc(NS(=O)(=O)c2cc(Cl)ccc2Cl)c2ccccc12	32.5%	65.7%	68.4%	65.7%	46.6%	8.11% (active)	10.1%	89.5%	62.9%	73.6%
Nc1nc2ccc(CNc3ccc(C(=O)NC(CC(=O)O)C(=O)O)cc3)cc2c(=O)[nH]1 (stereo not given)	31.7%	57.4%	55.7%	26.5%	24.4%	64.1%	-0.0288% (active)	11%	7.57% (active)	85.4%
COc1cccc(-c2nc3sccn3c2-c2ccnc(NCCNC(=O)c3ccccc3)n2)c1	87.3%	79.3%	110%	111%	84.9%	77.8%	61.8%	75.3%	78.4%	51.8%
COc1ccc(N)c(S)c1	92.3%	92.8%	106%	90.5%	106%	88.4%	84.5%	77.1%	107%	84.5%
C/C(=N/NC(=O)Cn1c2ccccc2c2ccncc21)c1cccs1	98.1%	89.3%	109%	100%	94.6%	92%	85.6%	84.7%	100%	105%
Cc1cn(-c2cc(C(=O)Nc3cccc(-n4ccc5c(NC(=O)c6ccccc6)nccc54)c3)cc(C(F)(F)F)c2)cn1	22.5%	33.8%	32.9%	31.5%	-13.3% (active)	-6.29% (active)	-7.45% (active)	-19% (active)	-70.6% (active)	-20.1% (active)
OCCOCC(F)(F)F	104%	105%	97.8%	111%	108%	94.9%	110%	113%	113%	112%
CC(Cl)(CCl)CS(=O)(=O)c1ccc(Cl)cc1 (stereo not given)	101%	92.6%	100%	94.8%	107%	90%	92.9%	88.9%	102%	106%
COc1cc2c(cc1OC)-c1c(oc3c4c(ccc3c1=O)OC(C)(C)C=C4)CO2	45.6%	89.3%	86.2%	59.6%	77.1%	90.2%	56.7%	71.3%	76.6%	113%
CCN(CC)CCNC(=O)c1c(C)[nH]c(/C=C2\C(=O)Nc3cc(NC(=O)NC(=O)c4ccc(OC)cc4F)ccc32)c1C	103%	108%	105%	109%	83.7%	94.9%	104%	85.3%	-55.6% (active)	94.7%
COC(=O)c1oc2c(C(C)=O)c(OCCCN(C)C)ccc2c1C	97.3%	96.1%	82.2%	123%	118%	28.1%	86.4%	110%	96%	109%
COc1cc(NS(=O)(=O)c2ccc(N)cc2)ncn1	101%	112%	104%	108%	110%	105%	114%	102%	99.1%	113%
Cc1cc2c(cc1C)N(C(=O)CCl)CCN2C(=O)CCl	-57.1% (active)	-19.3% (active)	10.2%	-46.7% (active)	-54.7% (active)	-72.5% (active)	-82.5% (active)	-29.4% (active)	-24.8% (active)	-41.7% (active)
